The values below come from PubChem BioAssay (NCATS).

Experiment [1] is described as follows: qHTS Assay for Identifying Gametocytocidal Compounds (AID 743244; active = well fitted curve in the direction sought with a large enough effect; an effect the other way counts as inactive or inconclusive;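 also: % is scaled to controls: 0 for no effect and ±100 for the full control effect; actives lower the fluorescent signal which means gametocytes are killed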). Particulars: P. falciparum 3D7 stage III-V gametocytes, alamarBlue, 72 h; max response: stronger effect = lower value. A digest of the protocol: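 Using 20,000 stage III–V 3D7 gametocytes per well, compounds were incubated 72 h under 37 °C/5% CO2. Viability was then assessed by 24 h alamarBlue reduction, measured fluorometrically at 525/598 nm.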

Experiment [2] is described as follows: qHTS profiling for inhibitors of Plasmodium falciparum (3D7) proliferation (AID 743322).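 Also: infected erythrocytes exposed to compound for 72 h before lysis; 100% = DMSO vehicle wells and 0% = 0.29 µM artemisinin.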 Conditions: P. falciparum 3D7 proliferation; at 28.7 µM (top of the series). In outline:
(§1)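 Parasite DNA was quantified by SYBR Green I fluorescence (ex 485, em 535 nm) after overnight lysis in saponin/Triton buffer at room temperature. Cultures at 0.3% parasitemia and 2.5% hematocrit were first exposed to compound for 72 h at 37 C; signals were normalised to artemisinin (0.29 uM) and vehicle wells.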
In general terms: Quantitative high-throughput screening tests each substance at several concentrations.

The nature of experiment [3]: qHTS profiling for inhibitors of Plasmodium falciparum (DD2) proliferation (AID 743323). Conditions: lower = more inhibition; at 28.7 µM (top of the series). A digest of the protocol: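 Parasite DNA quantified by SYBR Green fluorescence (ex 485, em 535 nm) after saponin/Triton lysis and overnight dark incubation. Cultures: 0.3% parasitemia, 2.5% hematocrit, 72 h, 37 C; data scaled between DMSO and 0.29 uM artemisinin.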

Experiment [4] in a line: qHTS profiling for inhibitors of Plasmodium falciparum (HB3) proliferation (AID 743324; active = well fitted curve in the direction sought with a large enough effect; an effect the other way counts as inactive or inconclusive;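 also: 100% = DMSO vehicle wells and 0% = artemisinin-treated control wells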). Particulars: Plasmodium falciparum HB3 blood-stage proliferation; at 28.7 µM (top of the series). In outline: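 SYBR Green fluorescence (485 ex/535 em) of lysed cultures, incubated overnight at room temperature in the dark, quantifies parasite DNA. Infected erythrocytes at 0.3% parasitemia and 2.5% hematocrit were exposed 72 h; values normalized to DMSO and 0.29 uM artemisinin controls.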

The nature of experiment [5]: qHTS profiling of the MIPE4 collection as inhibitors of Plasmodium falciparum (3D7) proliferation (AID 743344).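 Also: scaled between DMSO vehicle wells and 0.29 µM artemisinin as full inhibition.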 Particulars: P. falciparum 3D7 in erythrocytes, SYBR Green DNA fluorescence, 72 h; at 28.5 µM (top of the series) unless noted. In outline:
as §1

Experiment [6] is described as follows: qHTS profiling of the MIPE4 collection as inhibitors of Plasmodium falciparum (DD2) proliferation (AID 743345). Particulars: P. falciparum Dd2 in erythrocytes, SYBR Green DNA, 72 h; at 28.5 µM (top of the series) unless noted. A digest of the protocol: as §1
Experiment [7] can be described thus: qHTS profiling of the MIPE4 collection as inhibitors of Plasmodium falciparum (DD2) proliferation (Rep 2) (AID 743346). Particulars: P. falciparum Dd2 in erythrocytes, SYBR Green DNA, 72 h; at 28.5 µM (top of the series) unless noted. A digest of the protocol: as §1
A short description of experiment [8]: qHTS profiling of the MIPE4 collection as inhibitors of Plasmodium falciparum (HB3) proliferation (AID 743347).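 Also: plate controls were DMSO vehicle wells for no effect and artemisinin wells for full effect.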 Conditions: P. falciparum HB3 in erythrocytes, SYBR Green DNA, 72 h; at 28.5 µM (top of the series) unless noted. In outline: as §1
Experiment [9] in a line: High-throughput drug toxicity screening in the BPDCN cell line Gen2.2 (AID 1224824).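 Also: cells exposed to compounds for 48 h before reading.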 Conditions: Gen2.2 BPDCN cells; at 45.8 µM (top of the series) unless noted. A digest of the protocol:
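Gen2.2 cells (500/well) in phenol red-free RPMI with 10% FBS were exposed to compounds for 48 h at 37 °C, 5% CO2. Viability was read by CellTiter-Glo luminescence and normalized to DMSO (100%) and 9.2 uM bortezomib (0%).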

A short description of experiment [10]: High-throughput drug toxicity screening in the BPDCN cell line Cal-1 (AID 1224825). Particulars: Cal-1 BPDCN cell viability, qHTS; at 45.8 µM (top of the series) unless noted. A digest of the protocol: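 Percent activity derived from CellTiter-Glo luminescence, scaling DMSO to 100% and 9.2 uM final bortezomib to 0%. BPDCN Cal-1 cells (500/well, RPMI plus 10% FBS) incubated with compounds 48 hours at 37C before reading.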

Experiment [11] in a line: qHTS assay for measurement of the activity of small molecule inhibitors on Zika virus induced Caspase-3 activity in human iPSC derived neural progenitor cells (hNPCs) (AID 1224857; active = well fitted curve in the direction sought with a large enough effect; an effect the other way counts as inactive or inconclusive; also: % of control where 0% means no effect; nearly all actives have a fitted effect of over 65% in size). In outline: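 After overnight (16–20 h) culture at 350 cells/well, hNPCs get compound, then ZIKV 2 FFU/cell one hour later. Six hours on, Caspase-Glo 3/7 is added and luminescence measured.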

The nature of experiment [12]: qHTS assay for measurement of the activity of small molecule inhibitors on Zika virus induced Caspase-3 activity in human astrocytoma cells (AID 1224859; active = well fitted curve in the direction sought with a large enough effect; an effect the other way counts as inactive or inconclusive;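 also: plate controls were ZIKV-infected untreated cells for no effect and uninfected cells for full effect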). In outline:
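Inhibition of Zika-induced caspase-3/7 activity: SNB-19 cells, 1 h compound pretreatment, ZIKV 2 FFU/cell for 6 h at 37 C, Caspase-Glo luminescence read-out.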

The structures appear in SMILES notation. Records with an inconclusive call do not appear. Activity calls are given as the source filed them. Unless noted, no rule for the calls is given here.

On to `COc1cccc2nc(-c3cccs3)nc(NN3C(=O)C=C(C)C3=O)c12`, for which, in experiment [1], the max response is 19.8% (inactive). The remaining parasite growth % (stronger effect = lower value) in [2] was 92.8%. Also, the activity, percent of control in experiment [3] amounted to 81.6%. In addition, the remaining proliferation (% of control), lower = more inhibition in experiment [4] is 87.8%. In [5], this compound registered a parasite growth, % of DMSO control of 27.1%. Moreover, the parasite growth remaining, % of DMSO control (lower = more inhibition) in experiment [6] is 90.8%. Also, the parasite growth, % of control (lower = inhibition) in experiment [7] was determined as 18.1%. This compound displayed a growth, % of control in experiment [8] of 6.3%. In addition, the cell viability, % of control (lower = more cytotoxic) in experiment [9] was found to be 4.3%. Besides, the viability (% of control) in experiment [10] is 3.16%. Also, the Potency result in experiment [11] is “inactive”.
Turning to `NC(=O)c1cccc2cn(-c3ccc([C@@H]4CCCNC4)cc3)nc12`, the parasite growth, % of DMSO control in [5] was 12.4%. In experiment [6], this compound yielded a parasite growth remaining, % of DMSO control (lower = more inhibition) of 11.3%. Moreover, in experiment [8], the growth, % of control stood at 6.74%. Moreover, the cell viability, % of control (lower = more cytotoxic) in experiment [9] is 116%. For the same compound, the viability (% of control) in [10] came to 5.94%. The Potency entry in [11] and in [12] was “inactive” in each case.
With `C[C@]12CC[C@H](O)CC1=CCC1C2CC[C@]2(C)C(n3cnc4ccccc43)=CCC12` (some centres not stated), the parasite growth, % of DMSO control in experiment [5] was determined as 6.89%. In addition, the parasite growth remaining, % of DMSO control (lower = more inhibition) in [6] was determined as 72.8%. In addition, in experiment [7], the parasite growth, % of control (lower = inhibition) came to 21.9%. Also, the growth, % of control in [8] turned out to be 9.11%. Also, the cell viability, % of control (lower = more cytotoxic) in experiment [9] came to 109%. In addition, the viability (% of control) in [10] worked out at 91.9%. The Potency entry in [11] and in [12] was “inactive” in each case.
As to `Nc1ccn([C@@H]2CS[C@H](CO)O2)c(=O)n1`, in experiment [5], the parasite growth, % of DMSO control was determined as 404% [at 57.5 µM]. The compound also came in with a parasite growth remaining, % of DMSO control (lower = more inhibition) in experiment [6] of 100% [at 57.5 µM]. This compound also gave a growth, % of control in experiment [8] of 263% [at 57.5 µM]. In [9], the cell viability, % of control (lower = more cytotoxic) stood at 218% [at 92.2 µM]. For the same compound, the viability (% of control) in experiment [10] came out at 11% [at 92.2 µM]. Besides, the Potency entry in experiment [11] and in experiment [12] was “inactive” throughout.
In experiment [5], `NCC(=O)Nc1ccc(-n2nc(C(F)(F)F)cc2-c2ccc3c(ccc4ccccc43)c2)cc1` registered a parasite growth, % of DMSO control of 5.62%. Further, in [6], the parasite growth remaining, % of DMSO control (lower = more inhibition) is 8.46%. This compound also came in with a parasite growth, % of control (lower = inhibition) in experiment [7] of 12.2%. Also, in experiment [8], the growth, % of control came to 4.19%. The cell viability, % of control (lower = more cytotoxic) in experiment [9] turned out to be 1.18%. The viability (% of control) in [10] was found to be 0.933%. The Potency entry in [11] and in experiment [12] was “inactive” each time.
`Cc1cc(N2CCOCC2)cc2[nH]c(-c3c(NC[C@@H](O)c4cccc(Cl)c4)cc[nH]c3=O)nc12` showed a parasite growth, % of DMSO control in experiment [5] of 5.92%. This compound also returned a parasite growth remaining, % of DMSO control (lower = more inhibition) in [6] of 15.8%. Besides, the parasite growth, % of control (lower = inhibition) in experiment [7] was 14%. In experiment [8], this compound had a growth, % of control of 3.57%. Also, the cell viability, % of control (lower = more cytotoxic) in [9] is 25%. In [10], the viability (% of control) stood at 3.1%. The Potency entry in [11] and in experiment [12] was “inactive” each time.
For the compound `CNC(=O)c1ccccc1Nc1nc(Nc2ccc(N3CCOCC3)cc2OC)ncc1Cl`, the parasite growth, % of DMSO control in [5] came to 10.8%. This compound displayed a parasite growth remaining, % of DMSO control (lower = more inhibition) in experiment [6] of 10.3%. Moreover, the parasite growth, % of control (lower = inhibition) in experiment [7] was 22.9%. Also, the growth, % of control in [8] was 7.48%. In addition, in experiment [9], the cell viability, % of control (lower = more cytotoxic) was 18.7%. The viability (% of control) in experiment [10] came out at 7.05%. Further, the Potency result in experiment [11] and in [12] was “inactive” in each case.
`Cn1c(CNc2ccc(C(=N)N)cc2)nc2cc(C(=O)N(CCC(=O)O)c3ccccn3)ccc21` yielded a parasite growth, % of DMSO control in experiment [5] of 98.6% [at 9.64 µM]. Besides, the parasite growth remaining, % of DMSO control (lower = more inhibition) in experiment [6] stood at 91.9% [at 9.64 µM]. Moreover, in experiment [7], the parasite growth, % of control (lower = inhibition) is 86.3% [at 9.64 µM]. In [8], this compound yielded a growth, % of control of 87.7% [at 9.64 µM]. The cell viability, % of control (lower = more cytotoxic) in experiment [9] was found to be 125% [at 23.2 µM]. Also, the viability (% of control) in experiment [10] amounted to 105% [at 23.2 µM]. Also, the Potency result in experiment [11] and in [12] was “inactive” throughout.
For the compound `O=C(O)c1ccc2c(c1)nc(Nc1cccc(Cl)c1)c1ccncc12`, in experiment [1], the max response was 35.3% (inactive). In experiment [2], the remaining parasite growth % (stronger effect = lower value) is 9.86%. In addition, the activity, percent of control in [3] amounted to 12.2%. Besides, the remaining proliferation (% of control), lower = more inhibition in experiment [4] is -0.0167%. The same compound came in with a parasite growth, % of DMSO control in [5] of 6.23%. In addition, in experiment [6], the parasite growth remaining, % of DMSO control (lower = more inhibition) was found to be 9%. The parasite growth, % of control (lower = inhibition) in [7] amounted to 9.96%. In addition, in experiment [8], the growth, % of control was determined as 4.4%. The cell viability, % of control (lower = more cytotoxic) in experiment [9] was 84.5%. For the same compound, the viability (% of control) in experiment [10] was determined as 72.1%. In experiment [11], the Potency result is “inactive”.
Turning to `CC(C)c1nn(-c2c(Cl)cccc2Cl)c2nc(Cc3ccc(OCCO)cc3)[nH]c(=O)c12`, the parasite growth, % of DMSO control in experiment [5] was determined as 20.8%. Also, in experiment [6], the parasite growth remaining, % of DMSO control (lower = more inhibition) worked out at 62%. In [7], the parasite growth, % of control (lower = inhibition) was found to be 27.3%. In addition, in [8], the growth, % of control came out at 21.7%. Further, the cell viability, % of control (lower = more cytotoxic) in experiment [9] worked out at 3.64%. In addition, in [10], the viability (% of control) was 2.52%. Besides, the Potency entry in experiment [11] and in [12] was “inactive” in each case.
`Cc1nc(N)ncc1-c1nc(N2CCOCC2)c2sc(C(C)(C)O)cc2n1`: in experiment [5], the parasite growth, % of DMSO control is 5.28%. Besides, in experiment [6], the parasite growth remaining, % of DMSO control (lower = more inhibition) worked out at 8.49%. The parasite growth, % of control (lower = inhibition) in experiment [7] amounted to 7.48%. This compound displayed a growth, % of control in [8] of 1.99%. In addition, the cell viability, % of control (lower = more cytotoxic) in [9] worked out at 38.1%. Moreover, the viability (% of control) in experiment [10] amounted to 14%. Further, the Potency entry in [11] and in experiment [12] was “inactive” in each case.
